# In PubChem BioAssay (NCATS):
# Values joined by “and” are separate entries in the source; they are usually repeats but may differ in a detail not shown here. Equal entries are not always repeated. Inconclusive results are not listed. Values without a mark were called inactive. Active and inactive are the calls of the source. The call rests on the fitted dose curve; in most records, active means well fitted curve in the direction sought with a large enough effect; inconclusive means small, poorly fitted or top-dose-only effect, or another doubt; inactive means no such curve, though single readings can be large; an effect the other way counts as inactive or inconclusive.
# Legend:
# CRL-7250 [1] = test: Cytotoxic Profiling of Annotated Libraries Using Quantitative High-Throughput Screening (AID 1296008); conditions: Five cell lines viability, CellTiter-Glo ATP luminescence, 48-72 h; max response: active compounds read low; further: nearly all actives have a fitted effect of over 60% in size; on max response: on the % scale 0 is the no-effect control and ±100 the full control effect
# In short: (§1)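 Cells exposed to compounds for 48 or 72 hr at 37 degrees Celsius. Viability read as ATP-coupled luminescence with CellTiter-Glo after 10 min at room temperature.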
# KB-3-1 = test: as above; conditions: Five cell lines viability, CellTiter-Glo ATP luminescence, 48-72 h; max response: active compounds read low
# In short: as §1
# NIH3T3 [2] = test: as above; conditions: Five cell lines viability, CellTiter-Glo ATP luminescence, 48-72 h; max response: active compounds read low
# In short: as §1
# MCC-13 = test: qHTS assay to identify novel small-molecules to repurpose for Merkel cell carcinoma treatment (AID 1296009); conditions: MCC and control cell lines, CellTiter-Glo viability, 72 h; series mostly up to 46 µM; further: nearly all actives have a fitted effect of over 60% in size
# In short: (§2)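 CellTiter-Glo luminescence after 72 hr compound exposure at 37 degree celsius gave cell viability. Libraries NPC and MIPE were run as 8- and 11-point dose responses; RLUs normalized to DMSO (negative) and no-cell (cytotoxicity) controls.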
# MCC-26 = test: as above; conditions: MCC and control cell lines, CellTiter-Glo viability, 72 h; series mostly up to 46 µM
# In short: as §2
# MKL-1 = test: as above; conditions: MCC and control cell lines, CellTiter-Glo viability, 72 h; series mostly up to 46 µM
# In short: as §2
# MKL-2 = test: as above; conditions: MCC and control cell lines, CellTiter-Glo viability, 72 h; series mostly up to 46 µM
# In short: as §2
# UISO = test: as above; conditions: MCC and control cell lines, CellTiter-Glo viability, 72 h; series mostly up to 46 µM
# In short: as §2
# WaGa = test: as above; conditions: MCC and control cell lines, CellTiter-Glo viability, 72 h; series mostly up to 46 µM
# In short: as §2
# C33A = test: Primary qHTS to identify gynecologic anti-cancer compounds using libraries of approved drugs and bioactive compounds (AID 1345084); conditions: Gynecologic cancer cell panel viability, ATPlite luminescence, 48 h; series mostly up to 57.5 µM; further: nearly all actives have a fitted effect of over 55% in size
# In short: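 ATP-based viability (ATPlite), 1,000 cells/well, 16 h pre-incubation, 48 h compound at 37 C, 5% CO2, 15 min RT before read.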
# HEK293 = test: Cytotoxic Profiling of Annotated Libraries Using Quantitative High-Throughput Screening (AID 1296008); conditions: Five cell lines viability, CellTiter-Glo ATP luminescence, 48-72 h; max response: active compounds read low; further: nearly all actives have a fitted effect of over 60% in size; on max response: on the % scale 0 is the no-effect control and ±100 the full control effect
# In short: as §1
# HaCat = test: as above; conditions: Five cell lines viability, CellTiter-Glo ATP luminescence, 48-72 h; max response: active compounds read low
# In short: as §1
# CRL-7250 [3] = test: qHTS assay to identify novel small-molecules to repurpose for Merkel cell carcinoma treatment (AID 1296009); conditions: MCC and control cell lines, CellTiter-Glo viability, 72 h; at 44.8 µM (top of the series) unless noted; further: nearly all actives have a fitted effect of over 60% in size
# In short: as §2
# NIH3T3 [4] = test: as above; conditions: MCC and control cell lines, CellTiter-Glo viability, 72 h; at 44.8 µM (top of the series) unless noted
# In short: as §2
# TAB109 = test: qHTS profiling for inhibitors of Plasmodium falciparum proliferation (AID 504749); further: nearly all actives have a fitted effect of over 60% in size; conditions: P. falciparum in erythrocytes, SYBR Green DNA, 72 h; series mostly up to 28.7 µM
# In short: (§3)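 SYBR Green fluorescence (ex 485 nm, em 535 nm) reports parasite DNA after 72 h compound exposure of infected red cells at 0.3% parasitemia, 2.5% hematocrit; signal normalized to 0.29 uM artemisinin and vehicle wells.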
# TAB113 = test: as above; conditions: P. falciparum in erythrocytes, SYBR Green DNA, 72 h; series mostly up to 28.7 µM
# In short: as §3
# TAB165 = test: as above; conditions: P. falciparum in erythrocytes, SYBR Green DNA, 72 h; series mostly up to 28.7 µM
# In short: as §3
# W2 = test: as above; conditions: P. falciparum in erythrocytes, SYBR Green DNA, 72 h; series mostly up to 28.7 µM
# In short: as §3
# Potency means the concentration at half of the fitted maximal effect.
smiles,measurement,setting,value
CS(=O)(=O)c1ccc(C(=O)C2C(=O)CCCC2=O)c([N+](=O)[O-])c1,max response,CRL-7250 [1],-5.31%
same,max response,KB-3-1,-20.3%
same,max response,NIH3T3 [2],4.33%
same,Potency,MCC-13,inactive
same,Potency,MCC-26,inactive
same,Potency,MKL-1,inactive
same,Potency,MKL-2,inactive
same,Potency,UISO,inactive
same,Potency,WaGa,inactive
same,Potency,C33A,inactive
COC1=CC(C)=C[C@@H](C)[C@@H](O)[C@@H](C)CC(C)=CC=C[C@H](OC)[C@H]([C@@H](C)[C@@H](O)[C@H](C)[C@@]2(O)C[C@@H](O)[C@H](C)[C@@H](C(C)C)O2)OC1=O,Potency,HEK293,11.8 nM (active)
same,Potency,KB-3-1,5.9 nM (active)
same,Potency,NIH3T3 [2],0.0148 µM (active)
same,Potency,MCC-13,166 nM (active)
same,Potency,MCC-26,4.69 µM (active)
same,Potency,MKL-1,0.118 µM (active)
same,Potency,MKL-2,0.105 µM (active)
same,Potency,UISO,0.0418 µM (active)
same,Potency,WaGa,0.118 µM (active)
CC(=O)O[C@@]12CO[C@H]1C[C@H](O)[C@@]1(C)C(=O)[C@H](O)C3=C(C)[C@@H](O)C[C@@](O)([C@@H](OC(=O)c4ccccc4)[C@@H]21)C3(C)C,Potency,HEK293,2960 nM (active)
same,Potency,KB-3-1,3320 nM (active)
same,Potency,NIH3T3 [2],14.8 µM (active)
same,Potency,MKL-2,inactive
same,Potency,UISO,4.18 µM (active)
CCN1CCN(C(=O)Cc2ccc(Nc3ncc(F)c(Nc4ccc(C(=O)Nc5ccccc5Cl)cc4)n3)cc2)CC1,Potency,CRL-7250 [1],26.4 µM (active) and 16.4 µM (active)
same,Potency,HaCat,8.2 µM (active)
same,Potency,KB-3-1,1840 nM (active)
same,Potency,NIH3T3 [2],20.6 µM (active)
same,Potency,MCC-26,inactive
same,Potency,MKL-2,9.35 µM (active)
same,Potency,C33A,inactive
CC=C(C)C(=O)N[C@@H](c1ccccc1)[C@@H](O)C(=O)O[C@H]1C[C@@]2(O)[C@@H](OC(=O)c3ccccc3)[C@@H]3[C@]4(OC(C)=O)CO[C@@H]4C[C@H](O)[C@@]3(C)C(=O)[C@H](OC(C)=O)C(=C1C)C2(C)C,max response,HEK293,-78.1%
same,Potency,KB-3-1,1 nM (active)
same,Potency,MKL-1,inactive
same,Potency,MKL-2,inactive
CC(C)(C)c1cc(C=C(C#N)C#N)cc(Br)c1O,outcome,CRL-7250 [1],inactive
same,max response,HaCat,3.48%
same,outcome,NIH3T3 [2],inactive
same,outcome,CRL-7250 [3],inactive
same,Potency,MCC-13,inactive
same,Potency,MCC-26,inactive
same,Potency,MKL-1,inactive
same,Potency,MKL-2,inactive
same,outcome,NIH3T3 [4],inactive
same,Potency,UISO,inactive
same,Potency,WaGa,inactive
S=C(SSC(=S)N1CCCCC1)N1CCCCC1,max response,CRL-7250 [1],-1.9%
same,max response,KB-3-1,-9.18%
same,Potency,MCC-13,168 nM (active)
same,Potency,MCC-26,0.133 µM (active)
same,Potency,MKL-1,0.133 µM (active)
same,Potency,MKL-2,0.0944 µM (active)
same,Potency,UISO,0.0944 µM (active)
CCNC(=O)C[C@@H]1N=C(c2ccc(Cl)cc2)c2cc(OC)ccc2-n2c(C)nnc21,Potency,CRL-7250 [1],1.32 µM (active) and 1.3 µM (active)
same,max response,HaCat,-10.8%
same,Potency,NIH3T3 [2],1.84 µM (active)
same,Potency,MCC-13,inactive
same,Potency,MKL-2,1.66 µM (active)
same,Potency,WaGa,5.9 µM (active)
same,Potency,C33A,inactive
N=c1c2c(-c3ccccc3)c(-c3ccccc3)n(Cc3ccccc3)c2ncn1C1CCC(O)CC1 (stereo not given),Potency,HEK293,418 nM (active)
same,max response,HaCat,-23%
same,max response,NIH3T3 [2],-14.3%
same,Potency,MKL-1,18.7 µM (active)
same,Potency,MKL-2,14.8 µM (active)
same,Potency,UISO,3.72 µM (active)
same,Potency,WaGa,2.64 µM (active)
C=C[C@@H]1CN2CCC1C[C@H]2[C@H](O)c1ccnc2ccccc12 (stereo not given in full),outcome,CRL-7250 [1],inactive
same,max response,NIH3T3 [2],-22.5%
same,outcome,CRL-7250 [3],inactive
same,Potency,MCC-13,inactive
same,Potency,MCC-26,inactive
same,Potency,MKL-1,inactive
same,Potency,MKL-2,inactive
same,Potency,UISO,inactive
same,Potency,WaGa,inactive
CC(C)CCCC(C)CCCC(C)CCCCC(C)CCCC(C)CCCC(C)C (stereo not given),outcome,CRL-7250 [3],inactive
CC(C)NC(C)Cc1ccc(I)cc1 (stereo not given),Potency,TAB109,inactive
same,Potency,TAB113,inactive
same,Potency,TAB165,inactive
same,Potency,W2,10.7 µM (active)
same,max response,KB-3-1,2.96%
O=C(C1CC1)N1CC[C@@H](Cn2c(-c3ccc(-c4ccc5occc5c4)cc3)nc3cnccc32)C1,outcome,CRL-7250 [3],inactive
C[C@@H]1CN(c2c(F)c(N)c3c(=O)c(C(=O)O)cn(C4CC4)c3c2F)C[C@H](C)N1,outcome,CRL-7250 [3],inactive [at 17.4 µM]
O=S(=O)(c1ccc(Cl)cc1)c1ccc(Cl)cc1,max response,KB-3-1,-10.2%
same,max response,NIH3T3 [2],-7.95%
same,Potency,MCC-13,inactive
same,Potency,MKL-1,inactive
same,Potency,UISO,inactive
same,Potency,C33A,inactive
COc1ccc(-c2oc3cc(OC)ccc3c2C(=O)c2ccc(C#N)cc2)cc1,outcome,CRL-7250 [3],inactive
CCCN(CCC)c1c([N+](=O)[O-])cc(S(N)(=O)=O)cc1[N+](=O)[O-],Potency,HaCat,68.6 µM (active)
same,max response,KB-3-1,-9.77%
same,Potency,MCC-13,24300 nM (active)
same,Potency,MKL-1,24.3 µM (active)
same,Potency,MKL-2,21.7 µM (active)
same,Potency,UISO,21.7 µM (active)
same,Potency,C33A,35.5 µM (active)
c1cc2ccc3cccc4ccc(c1)c2c34,max response,KB-3-1,-15.2%
same,max response,NIH3T3 [2],-19.4%
same,Potency,MCC-13,inactive
same,Potency,MCC-26,inactive
same,Potency,MKL-1,inactive
same,Potency,MKL-2,inactive
same,Potency,UISO,inactive
same,Potency,WaGa,inactive
same,Potency,C33A,inactive
CC(=O)Nc1ccc(O)cc1,outcome,CRL-7250 [3],inactive
CCCCC(CC)COC(=O)c1ccc(N(C)C)cc1 (stereo not given),outcome,CRL-7250 [3],inactive
CCCn1c(=O)c2[nH]c(C34CC5CC3C[C@@H](C5)C4)nc2n(CCC)c1=O,outcome,CRL-7250 [3],inactive
